Reference: the supplement of paper PMC12350171
Where a name gives a salt, the structure may show the parent alone. Values without a mark were called inactive.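 The calls were made as follows: active = AUC significantly below DMSO controls by Student t-fit with adjusted P under 0.01; inactive = not significantly reduced.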

Test system: Haemophilus parainfluenzae
Experiment: growth AUC normalised to DMSO control (fraction of control); higher = less growth inhibition, active = hit call of the paper
Conditions: 20 µM
In short: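 Pathogens passaged twice anaerobically were inoculated at a starting OD578 of 0.01 into pre-reduced mGAM plates with drug at 20 μM and 1% DMSO, sealed with breathable membranes. Haemophilus parainfluenzae medium was supplemented with hemin and NAD. OD578 was read hourly for 24 h, with three biological replicates. Growth-curve AUC was computed by the trapezoidal rule up to the exponential-to-stationary transition and normalised to DMSO controls on the same plate.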

SMILES	growth AUC normalised to DMSO control
CCN(CC)CCOc1ccc(C(=C(Cl)c2ccccc2)c2ccccc2)cc1 [(Z,E) Clomiphene citrate]	1.02
Nc1nnc(-c2cccc(Cl)c2Cl)c(N)n1 [Lamotrigine]	1.01
Cc1c(N(C)CS(=O)(=O)O)c(=O)n(-c2ccccc2)n1C [Dipyrone sodium salt]	1.02
CC(C)NCC(O)c1ccc(O)c(O)c1 (single isomer, unassigned; (-)) [(-) Isoproterenol hydrochloride]	1.03
Clc1ccc2nsnc2c1NC1=NCCN1 [Tizanidine hydrochloride]	0.965
CC1(C)O[C@@H]2C[C@H]3[C@@H]4C[C@H](F)C5=CC(=O)C=C[C@]5(C)[C@H]4[C@@H](O)C[C@]3(C)[C@]2(C(=O)CO)O1 [Flunisolide]	0.945
CC(=O)OCC(=O)[C@@]1(O)[C@H](C)C[C@H]2[C@@H]3CCC4=CC(=O)C=C[C@]4(C)[C@@]3(F)[C@@H](O)C[C@@]21C [Dexamethasone acetate]	1.03
CN1CC2c3ccccc3Oc3ccc(Cl)cc3C2C1 (stereo not drawn) [Asenapine maleate]	0.851 (active)
CN(C)CCN(Cc1cccs1)c1ccccn1 [Methapyrilene hydrochloride]	0.983
CCCCNc1cc(C(=O)O)cc(S(N)(=O)=O)c1Oc1ccccc1 [Bumetanide]	0.991
CC(C)C(=O)Nc1ccc([N+](=O)[O-])c(C(F)(F)F)c1 [Flutamide]	1.09
Nc1ccc(S(=O)(=O)Nc2ccccn2)cc1 [Sulfapyridine]	0.976
CCCOc1ccc(C(=O)OCCN(CC)CC)cc1N [Proparacaine hydrochloride]	1.01
CCN(CC)CCNC(=O)c1ccc(N)cc1 [Procainamide hydrochloride]	0.983
CC(C)NNC(=O)c1ccncc1 [Iproniazide phosphate]	1.04
Nc1nc2ccc(OC(F)(F)F)cc2s1 [Riluzole hydrochloride]	1.01
CNS(=O)(=O)Cc1ccc2[nH]cc(CCN(C)C)c2c1 [Sumatriptan succinate]	0.984

SMILES	growth AUC normalised to DMSO control
CN(C)CCOC1=Cc2ccccc2Sc2ccc(Cl)cc21 [Zotepine]	0.891
Nc1ccc(C(=O)NCC(=O)O)cc1 [Aminohippuric acid]	1
Clc1ccc(CSC(Cn2ccnc2)c2ccc(Cl)cc2Cl)cc1 (stereo not drawn) [Sulconazole nitrate]	1.08
O=C(NCCNCC(O)COc1ccc(O)cc1)N1CCOCC1 (stereo not drawn) [Xamoterol hemifumarate]	0.775
Cn1c(=O)c2c(ncn2CCO)n(C)c1=O [Etofylline]	1.02
CC[C@H]1OC(=O)[C@H](C)[C@@H](O[C@H]2C[C@@](C)(OC)[C@@H](O)[C@H](C)O2)[C@H](C)[C@@H](O[C@@H]2O[C@H](C)C[C@H](N(C)C)[C@H]2O)[C@](C)(O)C[C@@H](C)C(=O)[C@H](C)[C@@H](O)[C@]1(C)O [Erythromycin]	0.028 (active)
COc1cc2nc(N3CCN(C(=O)c4ccco4)CC3)nc(N)c2cc1OC [Prazosin hydrochloride]	0.981
CN1CCc2c(c3ccccc3n2Cc2ccccc2)C1 [Mebhydroline 1,5-naphtalenedisulfonate]	0.932
O=C(Cn1ccnc1[N+](=O)[O-])NCCO [Etanidazole]	0.929
Cc1scc2c1N(C(=O)CN1CCN(C)CC1)c1ccccc1NC2=O [Telenzepine dihydrochloride]	1
Clc1ccc(Nc2nnc(Cc3ccncc3)c3ccccc23)cc1 [Vatalanib]	1.04
COc1cc(OC)c(C(=O)CCCN2CCCC2)c(OC)c1 [Buflomedil hydrochloride]	1.01
OC(c1cc(C(F)(F)F)nc2c(C(F)(F)F)cccc12)C1CCCCN1 (stereo not drawn) [Mefloquine hydrochloride]	0.903
Cc1nnc(SCC2=C(C(=O)O)N3C(=O)[C@@H](NC(=O)Cn4cnnn4)[C@H]3SC2)s1 [Cefazolin sodium salt]	0.0609 (active)
CCc1c2c(nc3ccc(OC(=O)N4CCC(N5CCCCC5)CC4)cc13)-c1cc3c(c(=O)n1C2)COC(=O)[C@]3(O)CC [Irinotecan hydrochloride trihydrate]	1
CCN(CC)Cc1cc(Nc2ccnc3cc(Cl)ccc23)ccc1O [Amodiaquine dihydrochloride dihydrate]	0.992
